Source: PubChem (National Center for Advancing Translational Sciences (NCATS))
Lassa entry inh: inhibitors of Lassa virus binding or cell entry; Lassa virus pseudotype entry inhibition, cell reporter; AID 540256; Potency, µM (highest dose often 37.9 µM), for inactives: at the top dose activity change, negative = inhibition, hits mostly inhibitors; actives 1.2% (n = 300,000); calls by dose curve; tested in HEK293 cells; further: potency means the concentration at half of the fitted maximal effect; on the % scale 0 is the no-effect control and ±100 the full control effect; nearly all actives have a fitted effect of over 50% in size
MARV entry inh: blocks Marburg virus binding to or entry into cells | Potency, µM (top dose mostly 37.8 µM), for inactives: at the highest dose activity change, negative = inhibition, most hits filed as inhibitors | actives 1.8% (n = 300,000) | Marburg virus pseudotyped entry inhibition, cell reporter | AID 540276; calls by dose curve; tested in HEK293 cells; further: potency means the concentration at half of the fitted maximal effect; on the % scale 0 is the no-effect control and ±100 the full control effect
Cycloheximide cs: counter-screen for Shiga toxin inhibitors: cycloheximide protein synthesis inhibition | cell reporter, cycloheximide protein synthesis inhibition counterscreen | max response, % | actives 12% (n = 300,000); in the data active means max response mostly above about 13%, no sharp cut-off; inactive means mostly below about 14%; further: read at 38.3 µM for the half of the compounds with a filed dose; 0% is about no effect
Shiga inhibitor: Shiga toxin inhibition; Vero cells, Shiga toxin protein synthesis inhibition reporter; inhibition, % at 38.7 µM; actives 9.2% (n = 290,000); AID 2315; in the data active means inhibition mostly above about 28%, no sharp cut-off; inactive means mostly below about 43%; further: 0% is about no effect
Starred values were filed as active, the others as inactive; i = inactive; u = inconclusive; x = no result shown; [ ] = remark or other dose. Rows were chosen to be rich in hits. Some 12% of all compounds tested hit in one or more screens of this group.

SMILES	Lassa entry inh	MARV entry inh	Cycloheximide cs	Shiga inhibitor
O=C(Nc1cccc(Cl)c1)Nc1nc(-c2ccc(Cl)cc2)cs1	-12.0%	u	12.6	17.9
COc1ccc(N2CCN(C3CCCN(C(=O)CSC)C3)CC2)cc1 (stereo not given)	x	x	-3.7	x
Cn1ccc(C(=O)Nc2ccc3c(c2)OCCO3)n1	x	x	48.9*	71.4*
CCSc1nnc(NC(=O)c2cccs2)s1	u	20.6%	35.0*	100.8*
Cc1cccc(N(CC(=O)NC2CCCCC2)C(=O)CCC(=O)Nc2nccs2)c1	u	-25.1%[46.1 µM]	0.9	4.0
COc1ccccc1N1CCN(/N=C/c2ccc(O)c(O)c2)CC1	-19.5%[46.1 µM]	u	38.0*	55.2*
Cc1ccc(O)c(C(=O)CC(=O)c2ccc(C(C)(C)C)cc2)c1	x	x	23.2*	x
CC(=O)Nc1ccc(OC(=O)c2ccccc2N)cc1	-23.7%	14.6%	19.2*	-52.7
Clc1c(CSc2nc3ccccc3o2)nc2ccccn12	x	0.0%	33.5*	54.5
Cc1nnc(NC(=O)c2nc(SCc3ccccc3F)ncc2Cl)s1	-0.6%[46.1 µM]	-11.5%[46.1 µM]	x	x
CC(C)CCNC(=O)CN1N=C(c2ccc(Cl)cc2)CCC1=O	3.5%	u	-3.3	-7.0
O=c1nc2sc3ccccc3n2c(=O)n1-c1ccc(Cl)cc1	u	u	29.3*	22.4
O=C(O)c1cc2ncc(CCO)cn2n1	22.4%[46.1 µM]	-9.0%[46.1 µM]	-0.6	-1.6
Brc1ccc(-c2csc(N3CCCCCC3)n2)cc1	24.4%[46.1 µM]	21.3%[46.1 µM]	8.6*	4.4
COc1ccc(-c2cn3c(n2)CCC3)cc1	-24.3%	-26.9%	37.8*	53.7*
Cc1ccc(C(=O)CSc2nnc(-c3ccccc3N)n2C)cc1	17.4%	0.9%	64.9*	94.4*
Nc1cc(Cl)cc2c1-c1ccc(Cl)cc1C2	-1.0%[46.1 µM]	-22.9%[46.1 µM]	x	x
COc1ccc(NC(=O)c2ccc(C)cc2Cl)c([N+](=O)[O-])c1	-0.9%	u	36.7*	i
CCOC(=O)C1CCN(C(=O)Nc2ccccc2Cl)CC1	1.8%	0.9%	-7.4	-8.7
Cc1c(C(=O)N2CCN(c3ccc(F)cc3)CC2)sc2nc(-c3ccccc3)cn12	12.2%	-23.8%	-2.0	1.5
CCN(CC)c1ccc(/C=N/NC(=O)c2ccc3c(c2)OCCO3)cc1	x	x	58.4*	114.9*
CCN(CC)CCn1c2ccccc2c2nc3ccc([N+](=O)[O-])cc3cc21	u	u	27.1*	91.7*
COc1ccc(/C=N/N=C(/N)N[N+](=O)[O-])c(OC)c1	-10.0%	0.7%	28.9*	28.9*
CS(=O)(=O)N1CCN(c2ccc(NC(=S)NC(=O)c3ccc4c(c3)OCO4)cc2)CC1	3.9%[46.1 µM]	4.5%[46.1 µM]	-2.0	-12.0
Cc1ccc(C(=O)NCCNC(=O)c2cccnc2)cc1	8.9%[46.1 µM]	3.4%[46.1 µM]	-5.5	1.1
SMILES	Lassa entry inh	MARV entry inh	Cycloheximide cs	Shiga inhibitor
Cc1ccc(-c2csc(NC(=O)c3ccccc3Cl)c2C(=O)O)cc1	-23.3%[46.1 µM]	u	23.5*	39.5*
CC(NC(=O)COC(=O)c1cc(NS(=O)(=O)c2ccc(Cl)c([N+](=O)[O-])c2)ccc1O)C1CC2CCC1C2 (stereo not given)	u	u	7.9	-19.3
O=C(COC(=O)C1CCN(S(=O)(=O)c2ccc3c(c2)OCCO3)CC1)Nc1cc(C(F)(F)F)ccc1Cl	0.3%	u	-2.2	-6.4
Cc1c(Cl)c(C(=O)N2CCCc3ccccc32)nn1C	23.4%	-12.6%	16.2	47.4*
COc1ccccc1C(=O)N/N=C(\C)CC(=O)Nc1ccccc1NC(C)=O	x	x	19.4*	x
O=C(CSc1n[nH]c(-c2ccccc2)n1)N1CCN(c2ccccc2F)CC1	6.7%[46.1 µM]	x	x	x
COc1ccccc1CNc1ccc2c(c1)CCC2	-5.1%[46.1 µM]	-12.8%[46.1 µM]	32.3*	x
Cc1ccc2cc(-c3noc(C4CCCO4)n3)c(=O)[nH]c2c1 (stereo not given)	x	x	17.0*	55.9
Cc1oc2cc3oc(=O)c(CCC(=O)NCCCn4ccnc4)c(C)c3cc2c1C	x	x	7.8*	15.2
Cc1cccc(-c2nc(SCCCOc3ccccc3Cl)n3[nH]c(=O)cc3n2)c1	6.2%[46.1 µM]	x	x	x
O=C(COC(=O)CCCSc1nc2ccccc2[nH]1)Nc1ccc(Cl)cc1	3.6%	10.9%	-3.7	-3.9
O=C(Nc1nnc(SCc2ccccc2)s1)c1cccs1	0.8%	14.7%[46.1 µM]	11.2	21.9
c1ccc(NCCSc2nc3ccccc3s2)cc1	0.0%[46.1 µM]	-7.9%	x	x
O=C(CSc1ncc(-c2ccccc2)n1-c1ccccc1)NCc1ccco1	6.8%	-19.7%	9.2	11.2
COc1ccc([N+](=O)[O-])cc1NC(=O)C(C)OC(=O)C1CCC1 (stereo not given)	14.1%	2.1%	x	x
Cc1nc(C(F)(F)F)ccc1C(=O)Nc1ccccc1F	u	u	20.7	0.2
CC(C)Sc1nnc([C@@H](N)Cc2ccccc2)o1	6.9%	0.6%	42.6*	35.5
Cc1ccc(NC(=O)c2ccc(CSc3nnc(C)s3)cc2)c(C)c1	-1.5%	12.8%	42.9*	96.5*
Cc1onc(-c2ccc(Cl)cc2)c1-c1ccnn1S(=O)(=O)c1cccc(C(F)(F)F)c1	-26.8%	10µM*	-3.0	2.4
Cc1ccc(S(=O)(=O)N2CCN(C(=O)CCc3c[nH]c4ccccc34)CC2)c(C)c1	u	7.1%	x	x
Cc1cc(C(=O)NC2CCCc3c2cnn3-c2ccc(C(C)(C)C)cc2)nn1C (stereo not given)	u	u	-1.2	-22.9
COc1ccc(Oc2ccc(C(F)(F)F)cc2N)cc1	x	x	28.9*	55.9*
O=[N+]([O-])c1ccccc1/C=N/N1CCN(Cc2ccccc2)CC1	-4.9%	8.7%	45.3*	x
O=C(Nc1ccc(N2CCOCC2)c(C(=O)O)c1)c1ccc(Br)cc1	-0.9%[46.1 µM]	x	x	x
COc1ccccc1CNC(=O)C1CCN(S(=O)(=O)c2ccc3c(ccn3C)c2)CC1	-0.5%[46.1 µM]	x	x	x
SMILES	Lassa entry inh	MARV entry inh	Cycloheximide cs	Shiga inhibitor
Cc1ccc(C(=O)NC(=S)Nc2ccc(N3CCOCC3)cc2)cc1C	-20.9%	u	3.5	4.5
Oc1cccc2nc3ccccc3nc12	x	x	20.9*	43.7
CCn1ccnc1CN(C)Cc1cn[nH]c1-c1ccc(OC)c(F)c1	14.0%[46.1 µM]	7.8%[46.1 µM]	-2.5	27.0
CC1CCC/C(=N\Nc2ccc(Cl)c(C(=O)O)c2)C1 (stereo not given)	u	1.6%	165.0*	59.8*
O=C(NCCCc1ccccc1)c1cccc([N+](=O)[O-])c1	24.4%	21.7%	22.0*	33.9
CCOc1ccc(-c2noc(CSc3nnc(-c4ccccc4)n3-c3ccccc3)n2)cc1	-24.3%[46.1 µM]	1.8%[46.1 µM]	x	x
COC(=O)Cc1[nH]n(-c2nc3ccccc3s2)c(=O)c1C(C)=O	1.4%	3.5%	16.5*	33.1
COc1cccc(CNCC(O)(c2ccc(Cl)cc2)c2ccc(Cl)cc2)c1	-11.1%	18.3µM*	-3.6	57.3
Nc1ccc(C(=O)n2c3ccccc3c3ccccc32)cc1	u	3.98µM*	-6.0	-14.5
CC(C)c1ccccc1NC(=O)c1cccnc1	13.3%	0.5%	-0.9	9.1
Cc1ccc(-c2cn3c(n2)CCCC3)cc1	5.5%	u	20.0	48.9
O=C1CSC(c2ccc(F)cc2)N1c1c(F)cccc1F (stereo not given)	x	x	20.6*	21.9
COC(=O)CSc1nc2ccccc2o1	0.2%	0.1%	-3.0	14.7
Cc1cccc(NC(=S)NNC(=O)c2nn(C)cc2Cl)c1	u	u	24.8*	34.3
